# Experimental data reported in PubChem BioAssay (NCI).
# This is part of a sample that, as a whole, favours compounds with a hit. Of some 83,000 tested, about 20% had one in any assay.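 96-well plates, one dose, 48 hours. Percent growth reported; active if below 10.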 Activity calls are given as the source filed them.
# System: A498 renal
# Test: NCI-60 one-dose screen, 48 h (100 = growth as untreated, 0 = no growth, -100 = all killed)
# Details: 10 µM unless noted
row,Compound,growth
1,NS(=O)(=O)c1ccc(Nc2nc(N/N=C/c3c[nH]c4ccccc34)nc(Nc3ccccc3)n2)cc1,51.2% (inactive)
2,CCc1cccc2c3c(sc12)C(c1ccc(OC)cc1)C(C#N)=C(/N=C/c1ccc(Cl)cc1)O3 (stereo not drawn),-7.61% (active)
3,Cn1ccnc1C(=O)/C=C/c1ccc(CNC(=O)c2ccc(F)cc2)cc1,63.7% (inactive)
4,N#Cc1cccc(NC(=O)c2cc(-c3ccc(F)cc3F)ccc2O)c1,-33.1% (active)
5,O=S(=O)(NCCCNc1nccc(-c2[nH]c(-c3ccccc3)nc2-c2ccc(Cl)c(O)c2)n1)c1cccc2ccccc12,71.9% (inactive)
6,CC1(C)[C@@H](O)CC[C@]2(C)[C@H]3CC[C@@H]4[C@H]5[C@H](C(=O)/C=C\c6ccncc6)CC[C@]5(O)CC[C@@]4(C)[C@]3(C)CC[C@@H]12,46.6% (inactive)
7,CS(=O)(=O)Nc1cc(-c2ccc3ncc(C#N)c(N[C@H](CO)c4ccccc4)c3c2)cnc1Cl,7.35% (active)
8,O=C(CSc1nc2ccccc2c(=O)n1-c1ccccc1)Nc1ccc(-c2nc3ccc([N+](=O)[O-])cc3[nH]2)cc1,77.8% (inactive)
9,Oc1cccc2ccc(-c3nnc(SCc4ccc(O)c5ncccc45)n3-c3ccccc3)nc12,31.5% (inactive)
10,C=CCn1c(SCC(=O)Nc2ccc(C(=O)/C=C/c3ccc(C)cc3)cc2)nnc1-c1c[nH]c2ccccc12,95.1% (inactive)
11,C[C@@H](Nc1c(C#N)cnc2ccc(-c3cnc(Cl)c(NS(C)(=O)=O)c3)cc12)c1ccccc1,-49.8% (active)
12,CCN(CC)c1ccc(NC2=C(Cl)C(=O)c3nc(C)ccc3C2=O)cc1,104% (inactive)
13,C#Cc1nc(C(=O)NCCC(=O)Nc2ccc(NC(=O)c3ccc(/C=C/C(=O)c4nccn4C)cc3)cc2)cs1,90.5% (inactive)
14,CCN(CC)CCn1c2ccc(O)cc2c2sc3cc(OC)ccc3c(=O)c21,73.3% (inactive)
15,CC1(C)CC[C@]2(C(=O)N3CCOCC3)CC[C@]3(C)C(=CC[C@@H]4[C@@]5(C)C/C(=C/c6ccccn6)C(=O)C(C)(C)[C@@H]5CC[C@]43C)[C@@H]2C1,-3.14% (active)
16,Cc1nc(-c2ccccc2O)ccc1C(=O)N=Nc1c(O)[nH]c2ccc(Br)cc12,101% (inactive)
17,O=C(CCn1c[n+](CC(=O)c2ccc(-c3ccccc3)cc2)c2ccccc21)Nc1cccc2cccnc12,88.7% (inactive)

row,Compound,growth
1,COC(=O)c1[nH]nc2c1C1(C(=O)c3cccc4cccc1c34)C(C#N)=C(N)O2 (stereo not drawn),82.1% (inactive)
2,N=c1c2cc(-c3ccccc3)oc2ncn1/N=C/c1ccc(Cl)cc1,99.7% (inactive)
3,Cc1ccc(-n2c(/C=C3\C(=O)Nc4ccccc43)ccc2CO)cc1,47% (inactive)
4,CC(=O)N(C)C1CCc2c(sc(NC(=O)c3ccc(C(C)(C)C)cc3)c2C(N)=O)C1 (stereo not drawn),80% (inactive)
5,CC1(C)[C@@H](O)CC[C@]2(C)[C@H]3CC[C@@H]4[C@H]5[C@H](C(=O)/C=C\c6ccc([N+](=O)[O-])cc6)CC[C@]5(O)CC[C@@]4(C)[C@]3(C)CC[C@@H]12,48.7% (inactive)
6,Cc1ccc(NC(=O)CNc2cc(C(N)=O)cc(F)c2C)c(Cl)c1,39% (inactive)
7,COc1ccc(N2CCN(C3=C(Cl)C(=O)C(C)=C(C)C3=O)CC2)cc1,108% (inactive)
8,CN1CCN(c2ccc(/C=N/Nc3nc4ccccc4c(=O)n3-c3ccccc3)cc2)CC1,89.8% (inactive)
9,COc1cc(-c2nc3sccn3c2-c2ccnc(S(C)(=O)=O)n2)ccc1F,95.1% (inactive)
10,Cc1ccc2c(c1)Oc1nc(N)c(C#N)c(N)c1C2Sc1ccc(F)cc1 (stereo not drawn),-99.3% (active)
11,CCCn1cnc2c(c1=N)C(c1ccc(F)cc1)c1sc3c(C)cccc3c1O2 (stereo not drawn),-19.9% (active)
12,COc1ccc(Cn2cc3c(c2-c2cc(OC)c(OC)c(OC)c2)CCc2c(CN4CCCC4)noc2-3)cc1,-1.61% (active)
13,CC1=N[C@@H]2CN(C(=O)OC(C)(C)C)C[C@@H]2n2c1cc1ccccc1c2=O,114% (inactive)
14,COc1cc(OC)cc(C(=O)Nc2cccc(C#Cc3cccc4[nH]nc(N)c34)c2)c1,-19.2% (active)
15,COc1ccccc1-n1cc(C#N)c(N)c1C(=O)c1ccc(Br)cc1,60.6% (inactive)
16,CS(=O)(=O)Nc1cc(-c2ccc3ncc(C#N)c(NCc4cccc(F)c4)c3c2)cnc1Cl,-48.9% (active)
